# Screening data (PubChem BioAssay)
# TEAD-YAP inh: TEAD-YAP interaction inhibition, primary screen, TEAD-YAP interaction inhibitor project, luminescence, HEK-TIYL cells; TEAD-Gal4/YAP UAS-luciferase luminescence; inhibition, % at 9.12 µM; actives 1.4% (n = 640,000); AID 1259422, 2018; in the data active = inhibition above about 32%;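 note: 0% = median of test compound wells and 100% = reference inhibitor wells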
# MITF primary: MITF inhibitors, primary screen, biochemical, AlphaScreen, human; actives 0.91% (n = 650,000); inhibition, % at 2.6 µM; AlphaScreen MITF homodimerization, bead proximity signal; Microphthalmia-associated transcription factor (Homo sapiens), O75030; in the data active = inhibition above about 50%;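 note: 0% = vehicle wells with protein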
# FBW7 act: FBW7 E3 ligase activators, primary screen, biochemical, AlphaScreen, human | F-box/WD repeat-containing protein 7 (Homo sapiens), Q969H0 | AlphaScreen FBW7–phospho-cyclin E peptide binding, activator screen | normalized activity (activation), % at 26.1 µM | actives 0.13% (n = 650,000); in the data active = normalized activity above about 1.9%;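 note: purified mutant Fbw7 with reduced substrate affinity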
# GPR151 ag: activators of human GPR151, primary screen, cell-based, PathHunter beta-arrestin, luminescence. G-protein coupled receptor 151 (Homo sapiens), Q8TDV0. PathHunter beta-arrestin GPR151 cells. activation, % at 11.2 µM. actives 1% (n = 650,000); in the data active = activation above about 4.9%;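 note: 0% = median of compound wells and 100% = cells with positive control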
# GPR151 conf act: GPR151 activators, triplicate retest, confirmation, cell-based, PathHunter beta-arrestin, luminescence; GPR151 PathHunter beta-arrestin cells, 90 min; % of EA-reagent control over plate median; shares compounds with GPR151 ag; activation, % at 11.2 µM; 6,700 tested, under 10 active;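 active = mean percent activation across replicates above the confirmation screen cutoff of 4.91%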
# GPR119 ag: GPR119 activators in beta-arrestin cells, counter-screen for GPR151 activator project, cell-based, PathHunter beta-arrestin, luminescence, triplicate; activation, % at 11.2 µM; 90 min; 0 = compound-well median, 100 = enzyme-acceptor control; actives 0.3% (n = 6,700); shares compounds with GPR151 ag; AID 1508611, 2020;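 active = mean percent activation in the counterscreen above 29.09%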;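 note: counterscreen on off-target GPR119 to flag nonselective hits from the GPR151 activator screen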
# Active calls of the source: *; . = no result shown; ! = not active in a repeat. Shown are actives, neighbours in structure and some others; about 3.5% of the full set was active somewhere.
SMILES,TEAD-YAP inh,MITF primary,FBW7 act,GPR151 ag,GPR151 conf act,GPR119 ag
COc1cc([N+](=O)[O-])ccc1-c1ccc(C(=O)Nc2ccc(Br)cn2)o1,-3,4,0,7.1*,1,17
COc1ccccc1CNC(=O)CC#N,13,-6,0,0,.,.
OCCCc1nc2ccccc2n1CC1CCCCC1,6,22,0,1,.,.
CN1CCN(c2ccc(-c3nc(NCCN4CCOCC4)c4ncn(-c5ccsc5)c4n3)cc2)CC1,9,-2,0,2,.,.
COc1ccc(NC(=S)N2CCC(N(C)C(C)C)CC2)cc1,-9,-3,0,5.9*,-1,-14
CCOC(=O)C1(Cc2cccc(Cl)c2)CCCN(C(=O)CSc2ccncc2)C1 (stereo not given),1,5,0,1,.,.
CC1=CC(C)(C)N2C(=O)C3(C(C#N)=C(N)OC4=C3C(=O)CC(C)(C)C4)c3c(C)c(C)cc1c32 (stereo not given),-4,4,0,9.5*,1,3
CCOC(=O)c1ccc(CN(Cc2ccc(Cl)cc2Cl)S(=O)(=O)c2c(C)cc(C)cc2C)cc1,-5,3,0,0,.,.
Cc1ccc(N(C(C)C(=O)NC2CCCCC2)S(C)(=O)=O)cc1C (stereo not given),1,-12,0,6.6*,1,8
CCN(CC)C(=O)/C(=C\c1ccc2c(c1)OCO2)NC(=O)c1ccccc1Cl,4,-1,0,0,.,.
COc1ccc(-c2noc(N3CCC(C(=O)NC(C)CCc4ccccc4)CC3)n2)cc1 (stereo not given),-11,-13,0,5.1*,-1,-8
COC(=O)/C=C1\S/C(=N\N=C\c2ccc(Cl)cc2)NC1=O,6,12,0,-1,.,.
COc1cc(CN2CCN(C(=O)c3cccc(OC)c3OC)CC2)cc(OC)c1O,1,39,0,0,.,.
N#CCCN(Cc1cccnc1)C(=S)NC(=O)c1cccs1,15,6,0,5.6*,-2,-3
COc1ccc(-c2cc(C(F)(F)F)n3nc(C(=O)N4CCN(c5ccccc5Cl)CC4)cc3n2)cc1,1,-3,0,6.1*,0,-6
c1ccc(-n2nnnc2NCC2COc3ccccc3O2)cc1 (stereo not given),0,-15,0,5.1*,-1,0
COc1cccc(CNC(=O)CN(C)c2nnc(N3CCCC3=O)s2)c1OC,-2,0,0,5.3*,-1,-5
CCCNC(=O)c1cc(NCC)nc2ccccc12,-5,-5,0,5.2*,1,-1
COC(=O)c1ccc(C(=O)OC)c2c(C(=O)OC)c(Cl)cc(C(=O)OC)c12,-4,1,0,-1,.,.
COc1cc(Nc2cc(N3CCC4(CC3)OCCO4)c3noc4c3c2C(=O)c2ccccc2-4)cc(OC)c1OC,13,36,0,-1,.,.
O=C(NNC(=O)c1ccc(Cl)s1)Nc1ccc2c(c1)OCO2,-43,9,0,5.2*,0,-5
O=C(NCc1ccco1)c1cccc(C(=O)NCc2ccco2)c1,-23,45,0,-1,.,.
CN1CCN(Cc2ccc(-c3ccccc3Cl)o2)CC1CCO (stereo not given),-12,-1,0,14*,0,4
COc1ccccc1N(CC(=O)Nc1ccc(S(=O)(=O)N2CCCCC2)cc1)S(=O)(=O)c1ccc(C)cc1,3,8,0,0,.,.
COc1cc(CN2CCC3(C=Cc4ccccc43)CC2)cc2c1OCO2,.,.,.,-1,.,.
Cc1cc(C(=O)COC(=O)c2ccc(O)cc2O)c(C)n1-c1ccc2c(c1)OCO2,2,-1,0,5.3*,0,1
Cc1nc(SCC(=O)NNC(=O)c2cccs2)n[nH]1,0,10,1,5.8*,0,1
